# Tests used:
# Assay in all cases: PBM binding z-score (relative to random genomic background probes); higher = stronger binding; sequences stand for … in GC…GCGATTGACAGCGTAGAATGAAGG
# [1] = system: PPARg:RXRa DBDmut IVT, anti-RXR (DBD mutation: RXRa K156A/R161A, NR concentration 270 nM, RXRa partner concentration 90 nM)
# In short: (§1)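 Each nuclear receptor dimer, without ligand, was incubated for 1 h on custom Agilent 4×180K protein-binding microarrays. Binding was detected with antibodies against each partner (one per run), and scanned fluorescence was regression-normalized. The binding z-scores are referenced to random human genomic background probes.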
# [2] = system: PPARg:RXRa IVT, anti-PPARg (NR concentration 270 nM, RXRa partner concentration 90 nM)
# In short: as §1
# [3] = system: PPARg DBDmut:RXRa IVT, anti-PPARg (DBD mutation: PPARg1 K132A/R137A, NR concentration 270 nM, RXRa partner concentration 90 nM)
# In short: as §1
# [4] = system: PPARg DBDmut IVT, anti-PPARg (DBD mutation: PPARg1 K132A/R137A, NR concentration 270 nM)
# In short: as §1
# [5] = system: PPARg homodimer (NR concentration 180 nM)
# In short: as §1
# [6] = system: PXR:RXRa (NR concentration 270 nM, RXRa partner concentration 90 nM)
# In short: as §1
# [7] = system: PXR homodimer (NR concentration 270 nM)
# In short: as §1
# [8] = system: RARa:RXR (NR concentration 270 nM, RXRa partner concentration 90 nM)
# In short: as §1
# [9] = system: RARa homodimer (NR concentration 270 nM)
# In short: as §1
# [10] = system: RARb:RXRa (NR concentration 270 nM, RXRa partner concentration 90 nM)
# In short: as §1
# [11] = system: RARb homodimer (NR concentration 270 nM)
# In short: as §1
# [12] = system: RARg:RXRa (NR concentration 270 nM, RXRa partner concentration 90 nM)
# In short: as §1
# [13] = system: RARg homodimer (NR concentration 270 nM)
# In short: as §1
# [14] = system: RXRa DBDmut IVT, anti-RXR (DBD mutation: RXRa K156A/R161A, NR concentration 90 nM)
# In short: as §1
# [15] = system: RXRa homodimer (NR concentration 180 nM)
# In short: as §1
# [16] = system: THRa:RXRa (NR concentration 90 nM, RXRa partner concentration 90 nM)
# In short: as §1
# [17] = system: THRa homodimer (NR concentration 90 nM)
# In short: as §1
# [18] = system: VDR homodimer (NR concentration 270 nM)
# In short: as §1
Sequence,PBM binding z-score [1],PBM binding z-score [2],PBM binding z-score [3],PBM binding z-score [4],PBM binding z-score [5],PBM binding z-score [6],PBM binding z-score [7],PBM binding z-score [8],PBM binding z-score [9],PBM binding z-score [10],PBM binding z-score [11],PBM binding z-score [12],PBM binding z-score [13],PBM binding z-score [14],PBM binding z-score [15],PBM binding z-score [16],PBM binding z-score [17],PBM binding z-score [18]
TAGCCTAGGTCATGCGGGCCAGAATAGTGTCGGC,1.69,2.9,-0.0114,-0.646,0.886,1.66,-0.503,2.58,-0.8,3.83,2.94,4.18,4.34,0.571,3.18,3.03,0.922,0.435
CCTACTGGGCCATTCAGCGGTCATTGATCATATG,4.3,3.25,0.0512,-0.76,0.303,-0.111,-0.0854,0.0105,0.0285,1.2,1.85,1.97,1.02,-0.0941,-0.0428,0.283,0.0718,0.166
ATCGCTAGGTAAGACTCAGTTCAGTGAAGAACGC,-0.311,-0.264,-0.423,-0.364,-0.443,0.322,0.471,-0.577,-0.519,-0.283,-0.147,-0.35,-0.262,-0.408,-0.428,0.249,-0.192,0.334
CCTAGCAGCCCAGGGTCACTCAAGCATTTCGCTT,-0.614,0.169,-1.11,-1.49,1.2,2.56,0.192,3.27,0.00809,2.4,2.69,2.9,2.45,0.289,3.38,2.77,1.13,1.33
CCTACTTGGTCAAGGTCACACACGCTATAGGTAC,2.5,3.56,0.858,1.02,3.34,4.31,1.72,4.29,2.21,4.18,4.57,4.56,4.86,2.17,4.71,4.06,4.41,3.28
GATACAGGGCCAAGGCCAGAGTACGCGTATTGAT,-0.255,-0.178,-0.899,-1.53,-0.373,-0.55,-0.406,-0.762,-0.587,0.946,0.738,0.109,0.599,-0.254,0.197,-0.171,-0.281,-0.147
GCAGACAGGTGAAACGCAGGTAACTCAGGGTGGC,0.989,0.639,-1.03,-0.587,-0.666,-0.437,-0.625,0.284,-0.853,0.575,0.13,0.712,0.0344,-0.777,0.519,1.42,-0.615,-0.666
TCTAGTTGGTCACGTAGGTCACACACGACGGGTA,2.33,3.55,1.17,0.772,2.46,2.27,0.538,2.84,0.979,3.26,3.66,3.36,3.67,1.06,2.91,2.39,1.04,1.22
CTCGAAAGCTCGGTTGAGGTGAGTATACGGATAA,-0.672,-0.193,-0.22,-0.607,-0.84,-0.305,-0.679,0.034,-0.648,-0.166,-0.282,-0.264,-0.254,-0.28,-0.256,1.85,1.03,-0.293
TCCCGGAGGACACGAAAGGTCAGAGCTCGACATC,1.58,1.17,-0.696,-0.402,2.86,3.87,0.5,4.24,1.11,4.25,4.78,4.89,5.23,0.811,3.89,3.88,1.31,0.948
TCTGATAGGTCAACGATGGTCAGCTAATCTGCTA,3.63,3.48,0.759,0.735,2.17,3.01,-0.308,3.7,1.12,4.44,3.94,5.15,5.89,1.21,4.73,3.1,-0.296,-0.032
ATCTCTAGGTAACAAGTTCAGAGAAAGAGAGGAC,2.92,2.66,0.959,2.27,0.923,1.59,1.6,1.1,1.3,1.53,1.98,1.45,1.32,0.95,1.04,1.49,0.815,2.72
CCTATTAGTTGACCATAAGGGCAACCTAAGCTCG,0.374,0.836,0.365,0.874,1.32,0.876,0.98,1.49,2.27,1.57,2.22,1.47,1.24,0.437,0.949,2.16,1.8,0.755
TGTAGTTGGTCAAAGGTCACACACTCGAAATGCG,1.7,6.41,2.33,2.58,5.57,6.06,1.72,7.38,3.74,4.86,4.97,7.09,6.06,1.24,8.07,4.1,2.18,2.51
ATATCTAGGTTACATCCGGGTCATTCAGGCTATG,7.39,7.41,3.31,3.16,2.49,3.62,3.73,3.4,1.99,2.63,3.15,3.37,2.49,1.4,2.78,3.94,3.37,3.63

# Reference: the supplement of paper PMC6555819
